# Only a selection was taken, and hits are over-represented in it overall.
# miR-122 inh: miR-122 sensor activation; 340,000 tested, 0.14% active; activation, % at 12.5 µM; Huh7 psiCHECK-miR122 Renilla luciferase sensor, 48 h;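 active = mean activation of 30% or more, with every replicate also reaching 30%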;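 note: 0% = median of neutral control wells and 100% = median of positive control wells; higher luciferase signal means stronger suppression of miR-122 activity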
# * = called active by the depositor.
SMILES,miR-122 inh
C[C@H]1CN([C@@H](C)CO)S(=O)(=O)c2ccc(C#Cc3ccccc3F)cc2O[C@@H]1CN(C)C(=O)Cc1ccccc1,-12
CCCNC(=O)C[C@H]1CC[C@H]2[C@@H](COc3ccc(NC(=O)c4cc(F)cc(F)c4)cc3C(=O)N2C)O1,53*
CCOC(=O)c1c(C)[nH]c(C)c1S(=O)(=O)NCCc1ccco1,-91
CCCNC(=O)C[C@H]1CC[C@@H]2[C@@H](COc3ccc(NC(=O)c4ccc(C(F)(F)F)cc4)cc3C(=O)N2C)O1,45*
CCC(=O)Nc1ccc2c(c1)OC[C@@H](C)N(C(=O)c1ccncc1)C[C@H](C)[C@@H](OC)CN(C)C2=O,-4
O=C(CSc1ncccn1)Nc1ncc(C(F)(F)F)cc1Cl,-94
O=C(C1CC1)N(CCN(C(=O)C1CC1)c1ccccc1)c1ccccc1,30*
Cc1cc(Cl)c(S(=O)(=O)NCc2ccccc2)cc1OCC(N)=O,-174
O=C(C[C@H]1CC[C@H]2[C@@H](COC[C@H](O)CN2C(=O)Nc2cccc(F)c2)O1)NCc1ccccc1F,-97
C[C@H](CO)N1C[C@H](C)[C@@H](CN(C)Cc2ccccn2)Oc2ncc(Br)cc2C1=O,-5
C[C@H]1CN([C@@H](C)CO)S(=O)(=O)c2ccc(Br)cc2O[C@H]1CN(C)C(=O)CC1CC1,3
C[C@H]1CN([C@@H](C)CO)S(=O)(=O)c2ccc(-c3ccncc3)cc2O[C@H]1CN(C)C(=O)Nc1ccc(F)cc1,8
CCCC(=O)Nc1ccc2c(c1)OC[C@H](C)N(C)C[C@@H](C)[C@H](OC)CN(C)C2=O,1
O=c1[nH]c(=O)c2[nH]c(=O)n(-c3ccccc3)c2[nH]1,-92
CCC(=O)Nc1ccc2c(c1)C(=O)N(C)C[C@H](OC)[C@@H](C)CN(C(C)=O)[C@H](C)CO2,1
CC(=O)N(C)C[C@@H]1[C@@H](c2ccc(-c3cccc(C#N)c3)cc2)[C@H](CO)N1C(C)=O,92*
Cc1ccc(C)c(S(=O)(=O)Nc2ccc(C(=O)N3CCOCC3)cc2)c1,-92
N=c1c2c(-c3ccccc3)c(-c3ccccc3)n(Cc3ccccc3)c2ncn1CCO,40*
CO[C@H]1CN(C)C(=O)c2cc(NC(=O)c3nc4ccccc4s3)ccc2OC[C@@H](C)N(Cc2ccncc2)C[C@H]1C,-2
C[C@H]1CN([C@@H](C)CO)C(=O)c2cc(/C=C/c3ccccc3)cnc2O[C@@H]1CN(C)S(=O)(=O)c1ccccc1F,9
CCC(=O)N(C)C[C@H]1Oc2ncc(-c3cccc(OC)c3)cc2C(=O)N([C@H](C)CO)C[C@@H]1C,1
COc1ccc(S(=O)(=O)NCCSC(C)(C)C)c(Cl)c1Cl,-253
COc1ccc(N2CCc3c(C)nc4c(OC)cc(OC)cc4c32)c(OC)c1,47*
C[C@@H]1CN([C@@H](C)CO)C(=O)c2cc(C#Cc3ccccn3)cnc2O[C@@H]1CN(C)Cc1cccnc1,2
COc1ccc(-c2oc3ncn(CCN4CCOCC4)c(=N)c3c2-c2ccc(OC)cc2)cc1,42*
SMILES,miR-122 inh
Cc1ccc(S(=O)(=O)N(C)C[C@@H]2Oc3ccc(NC(=O)Nc4ccc(C(F)(F)F)cc4)cc3CC(=O)N([C@H](C)CO)C[C@@H]2C)cc1,-123
CO[C@H]1CN(C)C(=O)c2ccc(NC(=O)Nc3ccc(Cl)c(Cl)c3)cc2OC[C@H](C)NC[C@H]1C,-3
CC(C)CC#Cc1ccc2c(c1)O[C@H](CN(C)C(=O)c1ccccc1)[C@H](C)CN([C@@H](C)CO)S2(=O)=O,10
CN1C(=O)c2cc(NC(=O)Cc3ccccc3)ccc2OC[C@@H]2O[C@H](CC(=O)NCc3ccc(Cl)cc3)CC[C@@H]21,-293
C[C@H]1CN([C@@H](C)CO)S(=O)(=O)c2ccc(C#CC3CC3)cc2O[C@H]1CN(C)C(=O)C1CC1,-14
CCCN(C)C[C@@H]1Oc2ncc(-c3ccccc3OC)cc2C(=O)N([C@H](C)CO)C[C@@H]1C,-18
C[C@H]1CN([C@@H](C)CO)S(=O)(=O)c2ccc(-c3cccc(C#N)c3)cc2O[C@@H]1CN(C)C(=O)Nc1ccccc1F,-1
C[C@@H]1CN([C@H](C)CO)S(=O)(=O)c2ccc(C#CC3CC3)cc2O[C@H]1CN(C)Cc1ccccn1,-28
Cc1cccc(S(=O)(=O)C(C#N)c2nc3ccccc3nc2N2CCCC2)c1 (stereo not given),-119
COCC(=O)N(C)C[C@H]1Oc2ncc(/C=C/c3ccccc3)cc2C(=O)N([C@H](C)CO)C[C@H]1C,3
C[C@@H]1CN([C@H](C)CO)C(=O)c2cc(C#CC(C)(C)O)cnc2O[C@H]1CN(C)C(=O)C1CC1,-6
C[C@@H]1CN([C@@H](C)CO)S(=O)(=O)c2ccc(C#C[C@@H](C)O)cc2O[C@H]1CN(C)C(=O)Cc1ccccn1,0
COc1ccc(S(=O)(=O)N(C)C[C@@H]2Oc3ncc(-c4cccc(F)c4)cc3C(=O)N([C@H](C)CO)C[C@@H]2C)cc1,-6
O=C(COc1ccc2c(c1)C(=O)CC1(CCCCC1)O2)NCc1ccccc1,-220
CCCNC(=O)N(C)C[C@@H]1Oc2cc(C#Cc3ccccn3)ccc2S(=O)(=O)N([C@H](C)CO)C[C@@H]1C,15
C/C=C/c1cnc2c(c1)C(=O)N([C@@H](C)CO)C[C@H](C)[C@@H](CN(C)S(=O)(=O)c1cccs1)O2,-7
Cc1ccc(S(=O)(=O)N(C)C[C@@H]2Oc3ncc(C#CCC(C)C)cc3C(=O)N([C@@H](C)CO)C[C@H]2C)cc1,3
CC(=O)N1[C@H](CNC(=O)CN(C)C)[C@@H](c2ccc(C3=CCCCC3)cc2)[C@@H]1CO,-292
CC(C)C#Cc1ccc2c(c1)O[C@H](CN(C)C(=O)CN(C)C)[C@H](C)CN([C@@H](C)CO)S2(=O)=O,5
CCCOc1c(Br)cc(C2C3=C(CCCC3=O)N(CC)C3=C2C(=O)CCC3)cc1OC,-109
C[C@@H]1CN([C@@H](C)CO)C(=O)Cc2cc(NC(=O)C3CCCCC3)ccc2O[C@H]1CN(C)Cc1ccncc1,3
CCCNC(=O)N(C)C[C@@H]1Oc2ncc(C#Cc3ccccc3F)cc2C(=O)N([C@H](C)CO)C[C@@H]1C,3
C[C@@H]1CN([C@@H](C)CO)C(=O)c2cc(/C=C/c3ccccc3)cnc2O[C@H]1CN(C)C(=O)c1cccc(F)c1,5
C[C@@H]1CN([C@H](C)CO)C(=O)c2cc(Br)cnc2O[C@H]1CN(C)Cc1ccccn1,7
COc1ccc(S(=O)(=O)Nc2cccc3c2O[C@@H](CN(C)Cc2ccc(C(F)(F)F)cc2)[C@H](C)CN([C@H](C)CO)C3=O)cc1,-102
SMILES,miR-122 inh
Cc1ccc(C2CC(C(F)(F)F)n3nc(C(=O)NCc4ccco4)cc3N2)cc1 (stereo not given),41*
COc1cccc2c1C(=O)c1c(O)c3c(c(O)c1C2=O)C[C@@](O)(C(=O)CO)C[C@@H]3O[C@H]1C[C@H](N)[C@H](O)[C@H](C)O1,69*
C=CCNC(=S)NNC(=O)c1cccn(Cc2ccc(Cl)c(Cl)c2)c1=O,71*
CO[C@@H]1CN(C)C(=O)c2ccc(NC(C)=O)cc2OC[C@@H](C)N(C(=O)c2ccccc2F)C[C@H]1C,35*
C[C@@H]1CN([C@H](C)CO)C(=O)c2cc(-c3ccc(F)cc3)cnc2O[C@H]1CN(C)CC1CCOCC1,0
COc1cccc(-c2ccc3c(c2)O[C@H](CN(C)CC2CC2)[C@H](C)CN([C@@H](C)CO)S3(=O)=O)c1,0
C[C@@H]1CN([C@@H](C)CO)C(=O)c2cc(NC(=O)CCC(F)(F)F)ccc2O[C@@H]1CN(C)C(=O)Nc1ccc2c(c1)OCO2,-92
C[C@H](CO)N1C[C@H](C)[C@@H](CN(C)C(=O)Cc2ccccn2)Oc2cc(C#C[C@@H](C)O)ccc2S1(=O)=O,2
COc1ccccc1CNc1nc(NCC2CC2)nc2ccsc12,43*
C[C@H](O)C#Cc1ccc2c(c1)O[C@H](CN(C)C(=O)c1ccncc1)[C@H](C)CN([C@@H](C)CO)S2(=O)=O,16

# Source: PubChem
